From PubChem BioAssay (NCATS)
Results filed as inconclusive are left out. Activity calls are given as the source filed them. Calls come from the whole dose curve; as a rule, active = well fitted curve in the direction sought with a large enough effect; inconclusive = small, poorly fitted or top-dose-only effect, or another doubt; inactive = no such curve, though single readings can be large; an effect the other way counts as inactive or inconclusive.

Experiments:
CAOV3 = test: Primary qHTS to identify gynecologic anti-cancer compounds using libraries of approved drugs and bioactive compounds (AID 1345084); settings: Gynecologic cancer cell panel viability, ATPlite luminescence, 48 h; series mostly up to 57.5 µM; note: nearly all actives have a fitted effect of over 55% in size; for activity change, negative = cytotoxicity: % is set by controls: 0 for no effect and ±100 for the full control effect
How it was run: (§1)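 Luminescence from the ATPlite ATP-monitoring reagent indicates viable cell number; lower signal means cytotoxicity. Cells received compound 16 h after seeding and were exposed for 48 h across five concentrations.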

Es-2 = test: as above; settings: Gynecologic cancer cell panel viability, ATPlite luminescence, 48 h; series mostly up to 57.5 µM
How it was run: as §1

HeLa = test: as above; settings: Gynecologic cancer cell panel viability, ATPlite luminescence, 48 h; series mostly up to 57.5 µM
How it was run: as §1

Hek293T = test: as above; settings: Gynecologic cancer cell panel viability, ATPlite luminescence, 48 h, control line for the selectivity index; series mostly up to 57.5 µM
How it was run: as §1

JEG-3 = test: as above; settings: Gynecologic cancer cell panel viability, ATPlite luminescence, 48 h; series mostly up to 57.5 µM
How it was run: as §1

SKOV3 = test: as above; settings: Gynecologic cancer cell panel viability, ATPlite luminescence, 48 h; series mostly up to 57.5 µM
How it was run: as §1

Tov-21-G = test: as above; settings: Gynecologic cancer cell panel viability, ATPlite luminescence, 48 h; series mostly up to 57.5 µM
How it was run: as §1

Tov112D = test: as above; settings: Gynecologic cancer cell panel viability, ATPlite luminescence, 48 h; series mostly up to 57.5 µM
How it was run: as §1

OV90 = test: as above; settings: Gynecologic cancer cell panel viability, ATPlite luminescence, 48 h; series mostly up to 57.5 µM
How it was run: as §1

PA-1 = test: as above; settings: Gynecologic cancer cell panel viability, ATPlite luminescence, 48 h; series mostly up to 57.5 µM
How it was run: as §1

CASKI = test: as above; settings: Gynecologic cancer cell panel viability, ATPlite luminescence, 48 h; series mostly up to 57.5 µM
How it was run: as §1

[1] = qHTS assay to identify inhibitors of the type 1 interferon - major histocompatibility complex class I in skeletal muscle: Counter screen cell viability and HiBit confirmation (AID 1347412); settings: iHSKM muscle cells + IFN-b, HiBiT or CellTiter-Glo, 24 h; note: nearly all actives have a fitted effect of over 60% in size
How it was run: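 Luminescence read-out: Nano-Glo HiBiT lytic signal from C-terminally HiBiT-tagged HLA-B in CRISPR-edited human myoblasts, plus CellTiter Glo ATP as viability counter screen. IFN-beta 4.0 ng/ml; 24 hrs treatment at 37 C, 5% CO2.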
Potency is the fitted concentration of half-maximal effect.

COc1ccc(Cl)c(Nc2ncnc3cc(OCC4CCN(C)CC4)c(OC)cc23)c1
active: Potency (CAOV3) 8.91 µM | Potency (SKOV3) 3.55 µM | Potency (Tov-21-G) 3.16 µM
inactive: Potency (Es-2) | Potency (HeLa) | Potency (Hek293T) | Potency (JEG-3) | Potency (Tov112D)

Cn1c(=O)c2c(ncn2Cc2ccc(C(C)(C)C)cc2)n(C)c1=O
active: Potency (JEG-3) 14.1 µM | Potency (OV90) 10 µM
inactive: Potency (CAOV3)

Cc1cc(-c2nc(-c3ccc(OC(F)(F)F)cc3)no2)nn1Cc1ccnc(N2CCN(C3CC3)CC2)c1
inactive: Potency (CAOV3) | Potency (Es-2) | Potency (HeLa) | Potency (Hek293T) | Potency (JEG-3) | Potency (PA-1) | Potency (Tov-21-G) | Potency (Tov112D)

O=C(NCCCc1ccccc1)c1cccc(-c2cc(O)c3ncccc3c2)c1
active: Potency (SKOV3) 11.2 µM | Potency (Tov112D) 17.8 µM
inactive: Potency (CAOV3) | Potency (CASKI) | Potency (Tov-21-G)

C=C1C(=O)O[C@@H]2C3C(=C(C)[C@@H](O)[C@@H](OC(=O)/C(=C/C)COC(C)=O)[C@@H]12)C(=O)[C@H]1O[C@@]31C (stereo partly drawn)
inactive: Potency (HeLa) | Potency (OV90)
active: Potency (CAOV3) 8.91 µM | Potency (Es-2) 8.91 µM | Potency (Hek293T) 7.94 µM | Potency (PA-1) 8.91 µM | Potency (Tov112D) 12.6 µM

C=C1C(=O)OC2C(OC(=O)C=C(C)C)C(C)=C3C(=O)C=C(C)C3C(O)C12 (stereo not drawn)
inactive: Potency (CASKI) | Potency (HeLa) | Potency (Tov112D)
active: Potency (CAOV3) 11.2 µM | Potency (SKOV3) 12.6 µM

Cc1c(NC(=O)OCC2COCCN2)cn2ncnc(Nc3ccc4c(cnn4Cc4cccc(F)c4)c3)c12 (stereo not drawn)
inactive: Potency (CAOV3) | Potency (Es-2) | Potency (HeLa) | Potency (Hek293T) | Potency (OV90)

CCCCNc1ncc2c(-c3ccc(S(=O)(=O)N4CCOCC4)cc3)nn(C3CCC(O)CC3)c2n1 (stereo not drawn)
active: Potency (CAOV3) 7.94 µM | Potency (HeLa) 10 µM
inactive: Potency (JEG-3)

CC(C)=C1C[C@@]2(C)C(=CC1=O)CC[C@@H](OC(=O)/C(C)=C/CO)[C@@H]2C
active: Potency (SKOV3) 11.2 µM
inactive: Potency (CAOV3) | Potency (HeLa) | Potency (Hek293T) | Potency (JEG-3) | Potency (OV90) | Potency (Tov-21-G) | Potency (Tov112D)

COc1cccc(OCCCN)c1-c1cc(Nc2cnc(C#N)cn2)n[nH]1
active: Potency (CAOV3) 14.1 µM | Potency ([1]; HiBiT) 15.7 µM | Potency ([1]; Viability) 17.6 µM
inactive: Potency (CASKI)

CS/C=C/C(=O)O[C@@H]1CCC2=CC(=O)C(=C(C)C)C[C@]2(C)[C@H]1C
inactive: Potency (CAOV3) | Potency (Es-2) | Potency (HeLa) | Potency (Hek293T) | Potency (JEG-3) | Potency (OV90) | Potency (PA-1) | Potency (Tov-21-G) | Potency (Tov112D)

Cn1nc(-c2ccc(C(F)(F)F)cc2)nc2c(=O)n(C)c(=O)nc1-2
active: Potency (CAOV3) 10 µM | Potency (Es-2) 15.8 µM | Potency (HeLa) 20 µM | Potency (JEG-3) 10 µM | Potency (PA-1) 5.01 µM | Potency (SKOV3) 17.8 µM | Potency (Tov-21-G) 12.6 µM | Potency (Tov112D) 7.94 µM

C=C1CC[C@@H]2[C@](C)(CO)[C@H](O)CC[C@@]2(C)[C@@H]1C/C=C1/C(=O)OCC1O (stereo partly drawn)
inactive: Potency (CAOV3) | Potency (HeLa) | Potency (JEG-3) | Potency (OV90) | Potency (SKOV3)

C=C1C(=O)O[C@H]2C3=C(C)CCC[C@]3(C)C(=O)C[C@@H]12
active: Potency (CAOV3) 31.6 µM | Potency (Es-2) 31.6 µM | Potency (Tov-21-G) 20 µM
inactive: Potency (HeLa) | Potency (JEG-3)

CCCC(Nc1nc(-c2ccc(NC(=O)NCC)c(OC)c2)ncc1C)c1cccnc1 (stereo not drawn)
inactive: Potency (CAOV3)
active: Potency (Es-2) 0.251 µM | Potency (HeLa) 0.158 µM | Potency (PA-1) 0.251 µM | Potency (Tov-21-G) 0.316 µM | Potency (Tov112D) 0.158 µM

COc1cc(C[C@H]2C(=O)OC[C@@H]2Cc2ccc(OC)c(OC)c2)ccc1O
inactive: Potency (CAOV3) | Potency (HeLa) | Potency (JEG-3) | Potency (OV90) | Potency (PA-1) | Potency (Tov-21-G) | Potency (Tov112D)

CCN1CCN(Cc2ccc(NC(=O)c3ccc(C)c(Oc4ccnc5[nH]ccc45)c3)cc2C(F)(F)F)CC1
active: Potency (Tov-21-G) 12.6 µM
inactive: Potency (CAOV3) | Potency (Es-2) | Potency (HeLa) | Potency (Hek293T)

COC1C(O)C(OC2CCC3(C)C(CCC45CCC6C7(COC(=O)C7)OC4(O)C6(C)CCC35)C2)OC(C)C1OC1OC(CO)C(OC2OC(CO)C(O)C(O)C2O)C(O)C1O (stereo not drawn)
inactive: activity change, negative = cytotoxicity (CAOV3) 5.13% [at 11.6 µM] | activity change, negative = cytotoxicity (CASKI) 22.8% [at 11.6 µM] | activity change, negative = cytotoxicity (HeLa) -19.8% [at 11.6 µM] | activity change, negative = cytotoxicity (OV90) -0.158% [at 11.6 µM] | activity change, negative = cytotoxicity (SKOV3) -3.24% [at 11.6 µM]

Cn1cc(-c2cnn3c(N)c(Br)c(C4CCCNC4)nc23)cn1 (stereo not drawn)
inactive: Potency (CAOV3) | Potency (CASKI) | Potency (JEG-3) | Potency (OV90) | Potency (Tov112D)
active: Potency (PA-1) 14.1 µM

C=C(NC(=O)C(=C)NC(=O)c1csc(C2=NC3c4csc(n4)C4NC(=O)c5csc(n5)C(C(C)(O)C(C)O)NC(=O)C5CSC(=N5)/C(=C/C)NC(=O)C(C(C)O)NC(=O)c5csc(n5)C3(CC2)NC(=O)C(C)NC(=O)C(=C)NC(=O)C(C)NC(=O)C(C(C)CC)NC2C=Cc3c(C(C)O)cc(nc3C2O)C(=O)OC4C)n1)C(N)=O (stereo not drawn)
inactive: Potency (HeLa) | Potency (OV90) | Potency (Tov112D)
active: Potency (CAOV3) 25.1 µM | Potency (Hek293T) 17.8 µM | Potency (PA-1) 28.2 µM
